59 compounds from PubChem BioAssay AID504848 (National Center for Advancing Translational Sciences (NCATS), 2011) can be followed below.

Molecules are shown by their SMILES. Out of some 2,300 compounds screened, about 1,400 (61%) were called active. Inconclusive results (about 29%) are left out. The call rests on the fitted dose curve; in most records, active means well fitted inhibition curve with a large enough effect; inconclusive means small, poorly fitted or top-dose-only effect, or effect the other way; inactive means no such curve, though single readings can be large or run the other way. The set was probably picked from earlier hits. This is one part of the list.
On the % scale 0 is the no-effect control and ±100 the full control effect; potency means the concentration at half of the fitted maximal effect.

The test can be described thus: Confirmation screen for delayed death inhibitors of the malarial parasite plastid, 96 hour incubation. Further: nearly all actives have a fitted effect of over 60% in size. The following applies: P. falciparum luciferase growth in erythrocytes; series mostly up to 28.7 µM; activity change, negative = inhibition: at the top concentration. A digest of the protocol: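 Erythrocytes infected with luciferase-expressing P. falciparum (2% hematocrit, 0.1% parasitemia final) in RPMI 1640 with 0.5% Albumax, exposed to compounds 96 h at 37 C, 5% CO2. Growth inhibition read as decreased luciferase luminescence.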
As to `COc1ccc(C(=O)Nc2c(N)nc(SCC(=O)Nc3ccc(NC(C)=O)cc3)[nH]c2=O)cc1OC`, the Potency is 12.6 µM (active). On the same count and under the same terms, for `O=C(/C=C/c1c(F)cccc1Cl)c1ccc(O)cc1` the value was 12.6 µM (active); for `CN1CCN(C(=O)CCN2C(=O)/C(=C/c3cccc(Br)c3)SC2=S)CC1`, 3.98 µM (active). The same measure, in the same setting: for `COc1ccc(N(CC(=O)NCCSCc2ccc(C)cc2)S(=O)(=O)c2ccccc2)cc1` the value was 12.6 µM (active); for `CCOC(=O)N1CCN(C(=O)c2ccc3c(c2)N(Cc2cc(C)ccc2C)C(=O)c2ccccc2S3=O)CC1` (centres undefined), 3.98 µM (active). As to `CC(C)N=C(NS(=O)(=O)c1ccccc1)C(Cl)(Cl)Cl`, the Potency is 4.47 µM (active). Take `O=C(CN(c1ccc2c(c1)OCCO2)S(=O)(=O)c1ccccc1)NCc1ccc(Cl)cc1`: the Potency was 12.6 µM (active).

For the compound `CCCc1nnc(NC(=O)CCC(=O)N2CCN(Cc3ccc(Cl)cc3)CC2)s1`, the Potency was 11.2 µM (active).

In the case of `Cc1ccc(/C=C/C(=O)NC(C)c2ccccc2)cc1` (centres undefined), the Potency is 11.2 µM (active). Turning to `O=C(O)c1ccccc1NS(=O)(=O)c1cccc(-n2sc3ccccc3c2=O)c1`, the Potency is 12.6 µM (active). As to `O=S(=O)(Nc1ccc(O)c(Sc2nc3ccccc3s2)c1)c1cccc2ccccc12`, the Potency was 12.6 µM (active). As to `CC(=O)c1c(C)[nH]c(C(=O)COC(=O)COc2ccccc2F)c1C`, the “activity change, negative = inhibition” value is -8.16% (inactive).

With `COC(=O)[C@@]1(Cc2ccc(F)cc2)[C@@H]2[C@@H](CC(=O)[C@H]2CC(=O)C(=O)N(C)C)CN1C(=O)c1ccccc1`, the Potency is 10 µM (active).

For the compound `O=C(c1ccc(Cl)cc1)C(Cn1cncn1)C(Sc1ccccc1)c1ccccc1` (centres undefined), the Potency is 12.6 µM (active).

As to `C#CC[N+]1(CC#Cc2ccc(C#CC[N+]3(CC#C)CCOCC3)cc2)CCOCC1`, the Potency was 5.62 µM (active). Same read-out and setting: the same measure for `CC(=O)NC1=C(Nc2ccc(N(C)C)cc2)C(=O)c2ccccc2C1=O`: 6.31 µM (active); for `CCOC(=O)c1c(-c2ccc(C)cc2C)csc1NC(=O)CSc1nnnn1C`: 3.98 µM (active). Regarding `COC(=O)c1cn(C)c2ccc(S(=O)(=O)N3CCCC3)cc2c1=O`, the “activity change, negative = inhibition” value is -13.2% (inactive). For `O=C(NNc1ccnc2cc(Cl)ccc12)C1CCCCC1`, the Potency was 0.282 µM (active). As for `CCCc1cc(NCc2ccccn2)n2nc(C)c(-c3ccccc3)c2n1`, the Potency was 3.55 µM (active).

`COc1ccc(C)cc1S(=O)(=O)Nc1cccc(-c2ccc(N3CCCCCC3)nn2)c1`: the Potency was 10 µM (active).

Regarding `CC(=O)N1CCc2cc(S(=O)(=O)N3CC(C)CC(C)C3)ccc21` (centres undefined), the Potency is 8.91 µM (active).

Consider `O=C(Nc1ccc(F)cc1)c1ccc(CN2CCc3ccccc3C2)cc1`, for which the Potency is 12.6 µM (active). Turning to `C=C1c2c(Cl)ccc(O)c2C(O)=C2C(=O)[C@]3(O)C(O)=C(C(N)=O)C(=O)[C@@H](N(C)C)[C@@H]3[C@@H](O)C12` (some centres undefined), the Potency is 2 µM (active). On the same count and under the same terms, for `CCc1ccc(NC(=O)CN(c2cc(C)cc(C)c2)S(=O)(=O)c2c(C)[nH]c(=O)[nH]c2=O)cc1` the value was 12.6 µM (active). Turning to `O=C(NC1CCC1)C1CCC(=O)N(Cc2ccccc2F)C1` (centres undefined), the “activity change, negative = inhibition” value was -10.3% (inactive). As for `O=C(CNC(=O)C1CCCCC1)OC(C(=O)c1ccccc1)c1ccccc1` (centres undefined), the Potency was 15.8 µM (active). On the same count and under the same terms, for `COc1ccccc1N1CCN(CCCCN2C(=O)C3CCCCN3C2=O)CC1` (centres undefined) the value was 12.6 µM (active). Still for that read-out and setting: for `CCN(CC)c1ccc(-c2sc(Nc3ccccc3)n[n+]2-c2ccc(F)cc2)cc1` the value was 12.6 µM (active); for `O=C(NCc1ccco1)c1cc2sccc2n1Cc1ccc(F)cc1`, 11.2 µM (active); for `CCOC(=O)c1cc2c(nc1NC(=S)Nc1ccccc1)CC(C)(C)OC2`, 12.6 µM (active). On to `Cc1nn(CCC(=O)NCc2ccc(N(C)C)cc2)c(=O)c2nn(-c3ccccc3)c(C)c12`, for which the Potency is 8.91 µM (active). Regarding `O=c1[nH]c(C(F)(F)F)nc2ccc3ccccc3c12`, the “activity change, negative = inhibition” value is 26.6% (inactive). As to `CCC/C(=N\NC(=O)c1ccco1)c1ccc(Cl)s1`, the Potency is 12.6 µM (active). Still for that read-out and setting: for `O=C(CCl)Nc1ccc2c(c1)OCO2` the value was 2.51 µM (active). Still for that read-out and setting: the same measure for `O=C(c1ccc(Cl)cc1)C(CN1CCCCC1)c1ccccc1` (centres undefined): 12.6 µM (active); for `O=C(CSc1nc2c(sc3ccccc32)c(=O)n1-c1ccccc1)NCc1ccco1`: 12.6 µM (active); for `CCN(CC)c1ccc(NC(=S)NC(=O)C2CCC2)cc1`: 11.2 µM (active). For the compound `CCOc1ccc(C(=O)Nc2ccc(N3CCN(C)CC3)cc2)cc1`, the Potency was 15.8 µM (active).

In the case of `O=C(Cc1n[nH]c(=O)c2ccccc12)OCc1c(Cl)cccc1Cl`, the “activity change, negative = inhibition” value was -5.11% (inactive). `COc1ccc(C(=O)NC2CCCc3c2cnn3-c2cccc(C)c2C)o1` (centres undefined): the Potency is 12.6 µM (active). As for `CCOc1ccc(CCn2c(-c3ccco3)nc3ccccc3c2=O)cc1OCC`, the Potency was 10 µM (active).

Consider `CN(CCNC(=O)C1CCC(=O)N(Cc2cccc(F)c2)C1)CCc1ccccc1` (centres undefined), for which the Potency is 7.08 µM (active).

As for `O=C(NC1CCCC1)C(c1ccncc1)N(Cc1ccco1)C(=O)c1ccc(-c2ccccc2)[nH]1` (centres undefined), the Potency is 7.94 µM (active).

For the compound `Cc1cc(=O)n2nc(N3CCC(C(=O)NCc4ccc(F)cc4)CC3)sc2n1`, the Potency was 8.91 µM (active). For the compound `COc1cc2c(cc1OC)CN(C(=O)c1cc(C3CC3)nn1-c1ccccc1)CC2`, the Potency is 12.6 µM (active). On to `O=C1CS/C(=N/N=C\c2ccn[nH]2)N1`, for which the Potency was 10 µM (active). Take `CSc1nnc(C)c(=O)[nH]1`: the “activity change, negative = inhibition” value was -5.97% (inactive). As for `Cc1ccc(NC(=O)CSc2nc3ccccc3c(=O)n2CCCN2CCCCC2)cc1Cl`, the Potency is 6.31 µM (active). The same measure, in the same setting: for `CC(C)Cc1ccc(C(=O)Nc2ccc(Cc3ccncc3)cc2)o1` the value was 10 µM (active). On to `OC1(c2cccs2)CN(c2ccc(Br)cc2)C2=[N+]1CCCS2` (centres undefined), for which the Potency was 8.91 µM (active). As to `CCOC(=O)c1c(NC(=O)c2c(-c3ccccc3)noc2C)sc(C)c1-c1ccccc1`, the Potency was 5.01 µM (active).

As for `Cc1cc(Sc2nnc(/N=C/N(C)C)s2)c2ccccc2n1`, the Potency was 7.08 µM (active). As to `COc1cnc(-c2ccccn2)nc1N(C)c1ccccc1`, the Potency is 2 µM (active). Regarding `CN1/C(=C\C(=O)CSc2cccc[n+]2[O-])C(C)(C)c2ccccc21`, the Potency is 15.8 µM (active).

Take `CCCCCNc1nc2sc3c(c2c(=O)n1-c1cccc(Cl)c1)CCN(C)C3`: the Potency is 2.24 µM (active).

`O=S(=O)(c1ccc(SCCO)nc1)N1CCOCC1`: the “activity change, negative = inhibition” value was 5.43% (inactive). With `Cc1ccccc1CN(C)Cc1cc(=O)oc2c(C)c(C)ccc12`, the Potency is 15.8 µM (active). On the same count and under the same terms, for `COc1ccccc1OCC(=O)Nc1ccc(S(=O)(=O)N2CCCCCC2)cc1` the value was 12.6 µM (active).
